This experiment addresses AMP-activated protein kinase, AMPK (Homo sapiens) (UniProt P54646+O43741+P54619+Q9UGJ0+Q9Y478+Q13131+Q9UGI9). The experiment in a line: AMP-dependent Kinase enzyme assay. An in vitro enzyme assay that detects ADP turnover that is directly proportional to AMPK activity. This uses naive AMPK that is activated during the assay with MK-8722. In kind it is functional. Also on record: scale not given: direction of the effect not stated beside the values. The note with it: 30 µM.
`O=C1CC2(CCCC2)CC(=O)N1CCn1cnnc1`: the Percent Effect came out at 5.88%.

For `CCC1(CC)CC(=O)N(CC(O)c2cccc(Br)c2)C1=O` (stereo not given), the Percent Effect was found to be 17.2%.

On to `CNC(=O)[C@@H](C)NC(=O)c1cc(-c2ccc(F)cc2)c(C)s1`, for which the Percent Effect was 2.33%.

As for `Cc1nccn1[C@@H]1CC[C@@H](N(C)S(=O)(=O)c2cccc(F)c2)[C@H]1O`, the Percent Effect is 28.1%.

On to `O=C(O)c1ccc(C2CCCN(C(=O)c3ccc[nH]3)C2)cc1` (stereo not given), for which the Percent Effect amounted to 3.76%.

As to `Cc1cnc(C(NC(=O)NCc2nc(C3CC3)no2)C2CC2)s1` (stereo not given), the Percent Effect was 0.145%.

Consider `COC(=O)CC1CCCCN1CC(=O)NCCc1ccc(F)cc1` (stereo not given), for which the Percent Effect amounted to 6.06%.

On to `Cc1cc(C2CCCN(CCc3ccc4c(c3)CCO4)C2)n[nH]1` (stereo not given), for which the Percent Effect was 3.65%.

For `COC(=O)c1ncccc1N1CCC(C(O)c2ccccc2)CC1` (stereo not given), the Percent Effect came to 12.8%.

Take `O=C(NCCc1ccncc1)c1cccc(S(=O)(=O)NC2CC2)c1`: the Percent Effect is -4.52%.

For the compound `Cc1nonc1CN1CC[C@@](O)(C2CCC2)[C@H](C)C1`, the Percent Effect is -1.54%.

Regarding `CCCC(=O)NC1CCCN(c2cncc(Br)c2)C1` (stereo not given), the Percent Effect is 22.4%.

`O=c1cc(N2CCCC2)cnn1Cc1noc(C2CCCO2)n1` (stereo not given): the Percent Effect was -1.31%.

Turning to `O=C(c1cc(C2CC2)nc2onc(-c3ccccc3)c12)N1CC[C@H](O)C1`, the Percent Effect is 4.74%.

For `CC(c1ccon1)N(C)S(=O)(=O)NCc1ccccc1` (stereo not given), the Percent Effect is 2.51%.

Consider `Cc1noc(CS(=O)(=O)c2cc(F)ccc2F)n1`, for which the Percent Effect was -0.296%.

Regarding `Cc1csc(CCNC(=O)N2CCC(NC(=O)OC(C)(C)C)CC2)n1`, the Percent Effect is -1.4%.

On to `CNc1cc2c(nn1)CCN(C(=O)c1ccccc1-n1cccn1)C2`, for which the Percent Effect was -15.3%.

As for `CN(C)S(=O)(=O)N1CCCC(c2nccnc2-c2cccc(Cl)c2)C1` (stereo not given), the Percent Effect is 16%.

In the case of `CCn1nc(C)c(CCN2CC3(CCOC3)CCC2=O)c1C` (stereo not given), the Percent Effect is -1.79%.

As to `COc1ccc(OCc2nc3cc4c(cc3c(=O)o2)OCCCO4)cc1`, the Percent Effect is -6.13%.

With `CSc1ccc(NC(=O)Cn2cc(N)cn2)cc1`, the Percent Effect is -79.3%.

Turning to `Cn1cc(CN(C(=O)c2ccc(O)c(Cl)c2)C2CC2)cn1`, the Percent Effect was 10.3%.

Consider `C=C(C)Cn1nc(C)c(CN2CCN(C3CCCCC3)C(=O)C2)c1C`, for which the Percent Effect turned out to be 10.7%.

Regarding `Cc1cnn(C2CN(c3nc(-c4ccncc4)nc4c3CCC4)C2)c1`, the Percent Effect worked out at 4.55%.

Consider `Fc1ccc(OCCCNC2=NCCN2)cc1`, for which the Percent Effect is -0.85%.

In the case of `Cc1cc(N(C)C)nc(N2CCn3c(C)nnc3C2)n1`, the Percent Effect is -2.14%.

For the compound `Fc1cccc(OC2CCN(CCn3cc4ccccc4n3)CC2)c1`, the Percent Effect came out at 7.33%.

For the compound `CCC(CN1CCCC1)n1cncc1-c1cnn(-c2ccccc2)c1` (stereo not given), the Percent Effect stood at 20%.

As to `COc1cccc2c1CCCCN2C(=O)c1oc(C)nc1C`, the Percent Effect turned out to be 5.74%.

For the compound `CNC(=O)c1cccnc1NCc1ccc(Cn2ccnc2)cc1`, the Percent Effect was -1.78%.

As for `Cc1ccccc1CCC(=O)N1CCc2ncnc(NCCO)c2CC1`, the Percent Effect stood at 0.622%.

Turning to `Cc1c(CN2CCc3[nH]cnc3C2C(=O)O)[nH]c2ccc(F)cc12` (stereo not given), the Percent Effect amounted to 3.73%.

On to `O=C(CN1CC(c2nc(-c3ccco3)no2)C1)NCCc1ccccc1`, for which the Percent Effect was -5%.

Regarding `O=C(c1ccnc(-n2cnnc2)c1)N1CCCC2(CCOC2)C1` (stereo not given), the Percent Effect is -4.79%.

Take `Cc1cc(C)n(C2CN(CCC(N)=O)C2)n1`: the Percent Effect is -0.505%.

With `COCCN(Cc1sccc1C)C(=O)c1c(O)cccc1F`, the Percent Effect was determined as 0.607%.

With `COc1cc(F)ccc1NC(=O)NC(C)C(=O)NC(C)(C)C` (stereo not given), the Percent Effect was -11.6%.

As for `COc1ncc(NCc2ccsc2)cc1C(N)=O`, the Percent Effect is 5.38%.

With `COc1cc(CCC(=O)N2CCC(c3cc4ncc(C)nc4[nH]3)C2)on1` (stereo not given), the Percent Effect was -0.349%.

Source of the values: ChEMBL document CHEMBL3988442, “University of Dundee, Small-Polar-MMV Screening Library” (2021).
